From PubChem BioAssay
Shown are actives, neighbours in structure and some others; about 3.5% of the full set was active somewhere.
FBW7 act – FBW7 E3 ligase activators, primary screen, biochemical, AlphaScreen, human. F-box/WD repeat-containing protein 7 (Homo sapiens), Q969H0. AlphaScreen FBW7–phospho-cyclin E peptide binding, activator screen. normalized activity (activation), % at 26.1 µM. 650,000 compounds, 0.13% hits; in the data active means normalized activity above about 1.9%;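 further: purified mutant Fbw7 with reduced substrate affinity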
TEAD-YAP inh – TEAD-YAP interaction inhibition, primary screen, TEAD-YAP interaction inhibitor project, luminescence, HEK-TIYL cells | TEAD-Gal4/YAP UAS-luciferase luminescence | inhibition, % at 9.12 µM | 640,000 compounds, 1.4% hits; in the data active means inhibition above about 32%;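 further: 0% = median of test compound wells and 100% = reference inhibitor wells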
GPR151 activ – activators of human GPR151, primary screen, cell-based, PathHunter beta-arrestin, luminescence; activation, % at 11.2 µM; G-protein coupled receptor 151 (Homo sapiens), Q8TDV0; 650,000 compounds, 1% hits; AID 1508602, 2020; PathHunter beta-arrestin GPR151 cells; in the data active means activation above about 4.9%;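 further: 0% = median of compound wells and 100% = cells with positive control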
MITF inh – MITF inhibitors, primary screen, biochemical, AlphaScreen, human | AlphaScreen MITF homodimerization, bead proximity signal | inhibition, % at 2.6 µM | 650,000 compounds, 0.91% hits; in the data active means inhibition above about 50%;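 further: 0% = vehicle wells with protein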
Target sequence (O75030 whole entry, looked up): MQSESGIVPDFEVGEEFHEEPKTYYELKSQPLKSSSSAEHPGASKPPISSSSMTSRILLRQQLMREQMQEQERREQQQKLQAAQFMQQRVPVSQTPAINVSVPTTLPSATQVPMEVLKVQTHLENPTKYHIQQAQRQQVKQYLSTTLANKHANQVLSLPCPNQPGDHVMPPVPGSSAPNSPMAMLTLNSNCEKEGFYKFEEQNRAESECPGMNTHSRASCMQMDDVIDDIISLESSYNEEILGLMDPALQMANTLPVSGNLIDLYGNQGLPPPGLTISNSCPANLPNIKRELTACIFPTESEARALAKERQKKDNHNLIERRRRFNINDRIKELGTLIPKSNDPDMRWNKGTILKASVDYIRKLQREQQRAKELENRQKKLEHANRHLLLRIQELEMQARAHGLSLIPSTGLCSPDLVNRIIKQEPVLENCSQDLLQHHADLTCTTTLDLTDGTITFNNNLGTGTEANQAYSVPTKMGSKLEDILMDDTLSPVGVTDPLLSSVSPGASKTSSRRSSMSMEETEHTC
* = called active by the depositor.

SMILES	FBW7 act	TEAD-YAP inh	GPR151 activ	MITF inh
CC1(C)CC(C(=O)N2CCOc3ccc(CN4CCc5ccccc5C4)cc3C2)CCO1 (stereo unspecified)	-0.2	20.2	0.1	0.9
COc1ccc(/C=N/NC(=O)c2ccccc2O)cc1O	-0.1	-20.0	2.4	-6.6
Cc1ccc(-c2nc(CSCC(=O)N3CCN(c4ccccn4)CC3)c(C)o2)cc1	-0.2	39.7*	0.6	-9.7
O=[N+]([O-])c1ccc(N2CCN(c3ncnc4c3cnn4-c3ccc(Cl)cc3)CC2)cc1	0.0	2.9	-0.1	1.9
NS(=O)(=O)c1ccc(CCNc2ncnc3sc(-c4ccccc4)cc23)cc1	0.0	42.1*	-2.0	0.6
Cc1cc(C)c(N(C(=O)CCl)C(=O)C2CCCN2C(=O)CCl)c(C)c1 (stereo unspecified)	0.4	32.0*	0.6	3.9
CC(=O)Nc1ccc(NC(=O)c2cc3c(=O)n4ccccc4nc3n2C)cc1	-0.2	0.9	0.1	-3.7
CC(=O)c1cccc(NC(=O)CN(c2ccccc2)S(C)(=O)=O)c1	1.9*	8.1	-0.6	-18.7
CC1CCN(Cc2ccccc2CO)CC1	0.0	-7.6	-0.1	-0.8
O=c1[nH]c2ccc(S(=O)(=O)Nc3ccccc3)cc2o1	0.1	-39.2	-1.0	-8.9
CCN=c1scc(-c2ccc(F)cc2)n1/N=C/c1ccccn1	-0.3	-85.9	-0.9	12.0
COc1ccc(C(=O)NC(CC(=O)O)c2cccc([N+](=O)[O-])c2)cc1OC (stereo unspecified)	0.0	-1.0	-0.3	-11.5
COc1cccc2c1C(=O)c1c(O)c3c(c(O)c1C2=O)C[C@@](O)(C(=O)CO)C[C@@H]3O[C@H]1C[C@H](N)[C@H](O)[C@H](C)O1	-0.3	92.5*	-2.9	43.5
O=C1CCCC2=C1C(c1cccc(Br)c1)Nc1ccccc1N2 (stereo unspecified)	0.4	-2.0	-0.4	13.8
O=C1CCC(CCC(=O)N2CCCCC2c2nc3ccccc3[nH]2)(Cc2cccs2)N1 (stereo unspecified)	-0.1	8.3	-0.4	-10.1
CC(=O)NC1=NN(C(C)=O)C(C)(c2ccc(OC(C)=O)cc2)S1 (stereo unspecified)	0.3	66.0*	0.9	8.6
O=C(OCc1cc(=O)n2c(n1)sc1ccccc12)C12CC3CC(CC(O)(C3)C1)C2	-0.1	75.1*	-1.3	19.1
COc1ccccc1CCNC(=O)c1ccc2c(c1)CC(c1nc3ccc(-c4ccnc(N)n4)cc3[nH]1)CO2 (stereo unspecified)	3.0*	28.8	-0.6	-7.3
Cc1ccccc1CN1CCC(CN)CC1	-0.1	11.3	-0.2	-3.6
O=C(Nc1ccc2c(c1)OCCO2)c1ccc(C(=O)Nc2ccc3c(c2)OCCO3)nc1	-0.2	64.5*	2.9	11.6
c1ccc(Nc2ncn(-c3ccnc(Nc4ccc(N5CCOCC5)cc4)c3)n2)cc1	0.0	37.1*	0.2	5.4
Nc1cccc(-c2cnc3c(Nc4ccccc4)nccn23)c1	1.8	87.9*	-1.6	18.8
Cc1ccc(C(=O)[C@@H]2[C@@H](c3ccccc3F)C(C#N)(C#N)[C@H]3C=Cc4ccccc4N23)cc1	-0.3	-12.5	-0.2	-7.0
N#Cc1c(-c2ccccc2)nc(=S)n(-c2ccccc2)c1N	0.2	-3.1	-1.6	26.4
Cc1cc2nc3s/c(=C/c4ccc(N5CCN(C)CC5)c([N+](=O)[O-])c4)c(=O)n3c2cc1C	0.0	37.7*	-1.7	-6.0
SMILES	FBW7 act	TEAD-YAP inh	GPR151 activ	MITF inh
COc1cccc(/C=N/Nc2ncc(C)c(=O)[nH]2)c1O	-0.1	87.2*	2.4	85.9*
CCCC(=O)NC(c1ccccc1OC)c1ccc2cccnc2c1O (stereo unspecified)	-1.9	76.2*	-1.2	33.7
O=c1[nH]cccc1-c1nc2ccc(Cl)cc2s1	-0.1	78.2*	-2.3	-3.6
Cc1ccnc(Nc2nc(-c3ccccn3)cs2)c1	-1.9	73.1*	-3.4	103.1*
CCN(CCn1cccn1)Cc1ccc(OCC(O)CN2CCc3ccccc3C2)cc1 (stereo unspecified)	-0.2	8.8	-1.4	-13.9
CCOC(=O)c1c(N)n(-c2cc(OC)ccc2OC)c2nc3ccccc3nc12	0.0	-8.1	-0.1	-2.4
O=C(/C=C/c1ccc(F)cc1)N1CCc2ccccc21	0.1	55.9*	-4.0	-2.2
CNS(=O)(=O)c1ccc(NC(=O)/C=C/c2ccco2)cc1	-0.1	-9.4	-0.4	-3.3
NC(=O)c1nn(-c2ccccc2)nc1/C=C\C(=O)O	1.3	-8.3	-0.8	19.6
COc1ccc(NS(=O)(=O)c2ccc(-c3ccc(S(=O)(=O)Nc4ccc(OC)cc4OC)cc3)cc2)c(OC)c1	0.1	-9.5	-1.1	11.2
CC[n+]1ccc(/C=C/c2ccc(N(C)C)cc2)cc1	-0.4	82.3*	1.5	0.7
O=C(Nc1cc(Cl)cc(Cl)c1)c1ccccn1	-0.4	-7.3	-0.4	0.1
O=C(CCl)Nc1cccc(C(F)(F)F)c1	-0.1	33.5*	0.2	-1.9
CCOC(=O)/C(=N\Nc1ncnc2ccccc12)c1cccs1	0.0	36.5*	-9.8	-3.0
CC1=C(C(=O)OCCc2ccccc2)C(c2ccccc2[N+](=O)[O-])C2=C(CC(c3ccc(Cl)cc3)CC2=O)N1 (stereo unspecified)	0.0	3.5	0.9	14.9
CCCCNS(=O)(=O)c1ccc(S(=O)(=O)N2CCN(C(C)=O)CC2)cc1	0.1	-7.4	0.1	-11.6
CC(=O)Nc1ccc(NC(=O)c2cnc(-c3csc4ccccc34)s2)cc1	0.0	-3.6	-3.0	-2.9
CCS(=O)(=O)N1CCCc2cc(NS(=O)(=O)Cc3ccc(C)cc3)ccc21	0.0	4.7	-0.2	5.8
O=C(Nc1ccc(S(=O)(=O)N2CCCC2)cc1)C(=O)NC1CCCc2ccccc21 (stereo unspecified)	0.0	7.5	0.1	6.9
O=[N+]([O-])c1cccc(-c2nnc(-c3cccc(S(=O)(=O)N4CCOCC4)c3)o2)c1	-0.1	-4.2	-0.8	2.1
Cc1cc(C=O)c(C)n1-c1ccc(C(=O)O)c(Cl)c1	-0.1	9.6	0.1	69.5*
c1ccc(Nc2nc(NCc3nc4ccccc4[nH]3)c3ncn(-c4ccccc4)c3n2)cc1	0.3	34.0*	0.6	14.7
COC(=O)c1ccc(NC(=O)c2cc([N+](=O)[O-])ccc2Br)cc1	0.1	32.8*	-0.3	-8.9
COc1ccc(CC(=O)Nc2cc(Nc3ccccc3NC(C)=O)c(C(F)(F)F)cn2)cc1	-0.1	67.3*	-1.4	16.0
Cc1ccc(C2Oc3ccccc3C3=C2C(c2ccc(N(C)C)cc2)n2ncnc2N3)cc1 (stereo unspecified)	0.0	-14.5	1.2	5.5
SMILES	FBW7 act	TEAD-YAP inh	GPR151 activ	MITF inh
COc1ccc(CCNc2nc(-c3c(C)noc3C)ncc2C)cc1	0.1	40.9*	0.5	-3.6
Cc1ccc(S(=O)(=O)CCc2nnc(NC(=O)c3ccc(F)cc3)s2)cc1C	-0.1	2.0	2.2	7.0
CCCCCOc1ccc(C(=O)Nc2cc(C)on2)cc1	-0.1	-13.6	-1.8	6.0
CCOC(=O)c1[nH]c(C)c(C(=O)c2ccc(C)cc2)c1C	-0.1	33.8*	1.3	6.3
Cc1nc(SCc2ccc(OC(C)C)cc2)n[nH]1	0.5	95.2*	-5.1	14.7
O=c1c(CN2CCc3ccccc3C2)coc2ccccc12	-0.1	34.0*	0.6	30.7
COc1cccc(C(=O)Nc2ccc(O)c(C)c2)c1	-0.1	84.0*	-2.3	6.3
